Experimental data as given in PubChem BioAssay (EPA / NIEHS).
Records with an inconclusive call do not appear. Calls of active or inactive are those of the source. How the source made its calls, unless noted: active means hit-call score of the fitted dose curve at least 0.9, where 1 is the maximum; inactive means score below 0.9.

Columns and labels:
[1] = read-out: Monocyte Chemoattractant Protein-1 (MCP1), CCL2 (gene 6347); test: BSK_LPS_MCP1: BioMAP Diversity Plus: LPS Assay for Monocyte Chemoattractant Protein-1 (MCP1) Biomarker Activity (AID 2283081); details: primary human HUVEC with PBMC; actives raise or lower the signal
How it was run: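 ELISA read-out of MCP-1 after 24 h chemical dosing of a human umbilical vein endothelial cell/peripheral blood mononuclear cell co-culture stimulated with LPS. Gain or loss of signal fitted relative to DMSO controls.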

[2] = BSK_LPS_PGE2: BioMAP Diversity Plus: LPS Assay for Prostaglandin E2 (PGE2) Biomarker Activity (AID 2283082); details: primary human HUVEC with PBMC; actives raise or lower the signal;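 on AC50: secreted prostaglandin E2 measured by ELISA in LPS-stimulated co-culture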
How it was run: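 Endpoint derived from bidirectional curve fitting versus DMSO of ELISA-measured PGE2 in LPS-stimulated human primary vascular co-culture (HUVEC with PBMC) harvested at 24 h.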

[3] = read-out: Macrophage colony-stimulating factor (MCSF), CSF1 (gene 1435); test: BSK_LPS_MCSF: BioMAP Diversity Plus: LPS Assay for Macrophage colony-stimulating factor (MCSF) Biomarker Activity (AID 2283083); details: primary human HUVEC with PBMC; actives raise or lower the signal
How it was run: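 HUVEC + PBMC co-culture (human primary), 24 h post-dose; M-CSF by ELISA; gain/loss of signal fitted bidirectionally vs DMSO baseline.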

[4] = read-out: Tissue Factor, F3 (gene 2152); test: BSK_LPS_TissueFactor: BioMAP Diversity Plus: LPS Assay for Tissue Factor Biomarker Activity (AID 2283084); details: primary human HUVEC with PBMC; actives raise or lower the signal
How it was run: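 HUVEC/PBMC co-culture, LPS-activated; CD142 ELISA read 24 h post-dose; bidirectional curve fit vs DMSO negative control.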

[5] = read-out: Tumor necrosis factor (Homo sapiens) (UniProt P01375); test: BSK_LPS_TNFa: BioMAP Diversity Plus: LPS Assay for Tumour Necrosis Factor alpha (TNFa) Biomarker Activity (AID 2283085); details: primary human HUVEC with PBMC; actives raise or lower the signal
How it was run: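 Primary human vascular co-culture of HUVEC and PBMC; TNFa ELISA 24 h after treatment, analysed as increase or decrease relative to DMSO control.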

[6] = read-out: Vascular cell adhesion molecule 1 (VCAM1), VCAM1 (gene 7412); test: BSK_LPS_VCAM1: BioMAP Diversity Plus: LPS Assay for Vascular cell adhesion molecule 1 (VCAM1) Biomarker Activity (AID 2283086); details: primary human HUVEC with PBMC; actives raise or lower the signal
How it was run: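 Primary human vascular co-culture (umbilical vein endothelium plus PBMC) stimulated with LPS received chemical; 24 h later VCAM-1 was read by ELISA. Overt cytotoxicity was assessed by sulforhodamine B staining of parallel cultures at the same time point.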

CD38, CD38 (gene 952) = test: BSK_SAg_CD38: BioMAP Diversity Plus: SAg Assay for CD38 Biomarker Activity (AID 2283087); details: primary human HUVEC with PBMC; actives raise or lower the signal
How it was run: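 Fluorescence ELISA of cell-surface CD38 served as the read-out, with either increase or decrease fitted against DMSO controls. Cells were a human umbilical vein endothelium plus PBMC co-culture under SEB/TSST-1 stimulation, measured 24 h after dosing.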

CD40, CD40 (gene 958) = test: BSK_SAg_CD40: BioMAP Diversity Plus: SAg Assay for CD40 Biomarker Activity (AID 2283088); details: primary human HUVEC with PBMC; actives raise or lower the signal
How it was run: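 HUVEC/PBMC co-culture, 24 h post-dose; CD40 by ELISA, fluorescence intensity; bidirectional fit vs DMSO negative control.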

CD69, CD69 (gene 969) = test: BSK_SAg_CD69: BioMAP Diversity Plus: SAg Assay for CD69 Biomarker Activity (AID 2283089); details: primary human HUVEC with PBMC; actives raise or lower the signal;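 on AC50: cell surface CD69 protein quantified by ELISA with fluorescence detection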
How it was run: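 HUVEC co-cultured with PBMC were dosed with chemical, and CD69 was measured by ELISA with fluorescence read-out 24 h later. Bidirectional curve fitting used DMSO as negative control and activity baseline.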

[7] = read-out: Monocyte Chemoattractant Protein-1 (MCP1), CCL2 (gene 6347); test: BSK_SAg_MCP1: BioMAP Diversity Plus: SAg Assay for Monocyte Chemoattractant Protein-1 (MCP1) Biomarker Activity (AID 2283090); details: primary human HUVEC with PBMC; actives raise or lower the signal
How it was run: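 MCP-1 levels in the endothelial–PBMC SAg co-culture were quantified by ELISA at 24 h post-dosing; both increases and decreases versus DMSO scored. Cytotoxicity monitored by SRB total protein in parallel cultures.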

[8] = read-out: E-selectin (Homo sapiens) (UniProt P16581); test: BSK_SAg_Eselectin: BioMAP Diversity Plus: SAg Assay for Eselectin Biomarker Activity (AID 2283091); details: primary human HUVEC with PBMC; actives raise or lower the signal
How it was run: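 E-selectin ELISA readout at 24 h post-dosing in human umbilical vein endothelial cell/PBMC co-culture; gain or loss of signal fitted relative to DMSO baseline.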

[9] = read-out: Monokine induced gamma interferon (MIG), CXCL9 (gene 4283); test: BSK_SAg_MIG: BioMAP Diversity Plus: SAg Assay for Monokine induced gamma interferon (MIG) Biomarker Activity (AID 2283092); details: primary human HUVEC with PBMC; actives raise or lower the signal
How it was run: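 HUVEC plus human PBMC co-culture, chemicals dosed and MIG (CXCL9) quantified by ELISA at 24 h. Bidirectional curve fitting against DMSO as negative control and baseline, so both gain and loss of signal count as activity.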

[10] = BSK_SAg_PBMCCytotoxicity: PBMC Cytotoxicity Assessment in the BioMAP Diversity Plus: SAg Assay (AID 2283093); details: primary human HUVEC with PBMC;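 further: PBMC viability measured as Alamar Blue reduction fluorescence at 546/580 nm; fitted both ways against DMSO so a hit may be loss or gain of signal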;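 on AC50: PBMC superantigen activated with SEB plus TSST-1 one hour after compound addition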
How it was run: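 Compound added to 75,000 PBMC/well for 1 h; SEB and TSST-1 then added at 20 ng/mL final each; 90 h incubation; Alamar Blue 6 h; read 546/580 nm ex/em. Activity fitted bidirectionally relative to DMSO baseline.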

[11] = read-out: Interleukin-8 (IL8), CXCL8 (gene 3576); test: BSK_SAg_IL8: BioMAP Diversity Plus: SAg Assay for Interleukin-8 (IL8) Biomarker Activity (AID 2283094); details: primary human HUVEC with PBMC; actives raise or lower the signal
How it was run: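 In this co-culture of human umbilical vein endothelium with peripheral blood mononuclear cells, IL-8 is assayed by ELISA at 24 h. DMSO serves as baseline for bidirectional curve fitting.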

[12] = BSK_SAg_Proliferation: Cell Proliferation Assessment in the BioMAP Diversity Plus: SAg Assay (AID 2283095); details: primary human HUVEC with PBMC;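 further: relative cell number as total protein by SRB absorbance in sub-confluent culture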
How it was run: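 Readout is SRB-stained protein (560 nm) in a primary human HUVEC and PBMC co-culture; sub-confluent cultures are read at 96 h. Activity is fitted bidirectionally using DMSO as baseline.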

[13] = BSK_SAg_SRB: Viability Assessment in the BioMAP Diversity Plus: SAg Assay (AID 2283096); details: primary human HUVEC with PBMC;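 further: cells read one day after compound addition; hits may be either gain or loss of signal compared with DMSO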
How it was run: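 Total protein by sulforhodamine B staining, 24 h after dosing, in HUVEC–PBMC co-culture; DMSO-referenced bidirectional fitting.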

[14] = target: human CYP19A1, CYP19A1 (gene 1588) (UniProt P11511); test: NVS_ADME_hCYP19A1: NovaScreen (NVS) CYP450-related Enzyme Activity (ADME) Assay for human CYP19A1 (AID 2283098; active means hit-call score of the fitted dose curve at least 0.9, where 1 is the maximum)
How it was run: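 Biochem, cell-free; recombinant enzyme + specific substrate; fluorescence intensity at 0.5 h post-dose; 10 uM duplicate primary, conc. series for actives; acetonitrile = negative control/baseline; positive and negative controls on every plate.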

Measured: AC50

Tumor necrosis factor (Homo sapiens), sequence (P01375 whole entry, looked up): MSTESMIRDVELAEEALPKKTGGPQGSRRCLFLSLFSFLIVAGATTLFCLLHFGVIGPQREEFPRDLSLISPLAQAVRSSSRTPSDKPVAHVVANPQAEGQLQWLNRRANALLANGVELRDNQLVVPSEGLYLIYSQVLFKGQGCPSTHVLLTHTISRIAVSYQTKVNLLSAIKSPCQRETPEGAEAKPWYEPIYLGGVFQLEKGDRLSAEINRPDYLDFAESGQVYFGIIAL
E-selectin (Homo sapiens), sequence (P16581 whole entry, looked up): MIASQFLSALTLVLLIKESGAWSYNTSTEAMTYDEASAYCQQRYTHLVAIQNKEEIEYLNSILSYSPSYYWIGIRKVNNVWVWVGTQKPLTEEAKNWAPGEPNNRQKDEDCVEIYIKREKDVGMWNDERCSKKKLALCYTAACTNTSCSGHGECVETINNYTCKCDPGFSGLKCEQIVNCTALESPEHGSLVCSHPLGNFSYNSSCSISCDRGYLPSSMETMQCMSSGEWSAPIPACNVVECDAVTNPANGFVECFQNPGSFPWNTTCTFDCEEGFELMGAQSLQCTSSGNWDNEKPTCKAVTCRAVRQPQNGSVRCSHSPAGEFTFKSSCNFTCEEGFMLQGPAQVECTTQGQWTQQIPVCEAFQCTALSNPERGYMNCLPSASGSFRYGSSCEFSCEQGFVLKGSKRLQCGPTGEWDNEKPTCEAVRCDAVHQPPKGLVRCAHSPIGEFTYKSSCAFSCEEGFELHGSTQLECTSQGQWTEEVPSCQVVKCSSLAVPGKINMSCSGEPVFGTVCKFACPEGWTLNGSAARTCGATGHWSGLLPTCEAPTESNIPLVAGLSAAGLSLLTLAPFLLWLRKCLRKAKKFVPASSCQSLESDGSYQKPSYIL
human CYP19A1, CYP19A1 (gene 1588), sequence (P11511 whole entry, looked up): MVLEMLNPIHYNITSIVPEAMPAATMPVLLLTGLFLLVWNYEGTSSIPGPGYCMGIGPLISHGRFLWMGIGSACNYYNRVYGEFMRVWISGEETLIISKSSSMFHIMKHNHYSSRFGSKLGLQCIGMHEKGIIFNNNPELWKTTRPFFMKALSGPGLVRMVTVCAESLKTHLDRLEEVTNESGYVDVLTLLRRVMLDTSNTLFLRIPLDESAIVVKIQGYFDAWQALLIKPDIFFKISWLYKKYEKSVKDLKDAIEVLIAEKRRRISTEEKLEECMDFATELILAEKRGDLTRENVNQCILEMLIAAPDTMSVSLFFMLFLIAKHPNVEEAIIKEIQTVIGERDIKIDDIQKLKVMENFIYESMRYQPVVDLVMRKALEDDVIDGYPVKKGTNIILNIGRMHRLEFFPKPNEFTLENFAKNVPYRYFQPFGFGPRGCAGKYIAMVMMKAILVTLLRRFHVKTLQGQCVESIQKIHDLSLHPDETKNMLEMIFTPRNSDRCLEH

Oc1ccccc1O
active: [2] 14.4 µM | [3] 3.92 µM | [6] 2.79 µM | CD40, CD40 (gene 958) 4.21 µM | CD69, CD69 (gene 969) 5.69 µM | [12] 24.5 µM | [13] 8.32 µM
not listed: [14]
inactive: all other assays above

CCCCCCC(C=O)=Cc1ccccc1
inactive: [1] | [3] | [4] | [14]
active: [2] 15.3 µM | [5] 30.1 µM | [6] 29.7 µM | CD38, CD38 (gene 952) 33.4 µM | CD40, CD40 (gene 958) 32 µM | CD69, CD69 (gene 969) 31 µM | [7] 32 µM | [8] 34.4 µM | [9] 31.5 µM | [10] 31 µM | [11] 29.8 µM | [12] 34.9 µM | [13] 35.3 µM

OCC(O)CO
not listed: [14]
inactive: all other assays above

Cc1occc(=O)c1O
not listed: [14]
inactive: all other assays above

Nc1nc(=S)c2[nH]cnc2[nH]1
active: [2] 20 µM | [12] 13.5 µM
not listed: [14]
inactive: all other assays above

CCCCCCC(CCCCCCCCCCC(=O)OCC(COC(C)=O)OC(C)=O)OC(C)=O (stereo not drawn)
not listed: [14]
inactive: all other assays above

CC(=O)S[C@H](C(=O)N[C@H]1Cc2ccccc2[C@H]2CCC[C@@H](C(=O)O)N2C1=O)C(C)C
active: [12] 7.81 µM
not listed: [14]
inactive: all other assays above

CC(C)c1cccc(C(C)C)c1
not listed: [12] | [14]
inactive: all other assays above
